Test results taken from PubChem BioAssay (NCI).
The panel holds about 83,000 compounds, 20% with a hit somewhere; the sample as a whole holds those more often.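 Activity criterion: percent growth below 10, measured after cells in 96-well plates were exposed to a single compound concentration for 48 hours.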 A number with no mark means an inactive call. Active and inactive are the calls of the source.

Tested on: MDA-MB-468 breast
Assay: NCI-60 one-dose screen, 48 h (100 = growth as untreated, 0 = no growth, -100 = all killed)
Conditions: 10 µM unless noted

| Compound | growth |
| --- | --- |
| Nc1ncnc2c1c(-c1cccc(Cl)c1)nn2CC(=O)N1CCOCC1 | 98.6% |
| Nc1cccc2cccc(O)c12 | 82.6% |
| Cc1ccc(S(=O)(=O)NCCNc2nccc(-c3c(-c4cccc(N)c4)nc4sccn34)n2)cc1 | 63.2% |
| CSc1ccc(/C(=N/N=C(N)N)c2ccccc2)cc1 | 44.8% |
| Nc1ccn(C2CC(N)C(CO)O2)c(=O)n1 (stereo not given) | 101% |
| CCOC(=O)C1=C(CCl)N(C)C(=O)NC1c1ccc2c(c1)OCO2 (stereo not given) | 24.1% |
| CC/C(=C(/c1ccc(Cl)cc1)c1ccc(OCCN2CCCCCC2)cc1)c1ccccc1 | 78.3% |
| N#Cc1ccc(/C=C/c2cn(-c3ccccc3)nc2-c2cccc([N+](=O)[O-])c2)cc1 | 64.7% |
| COC(=O)[C@@H]1CC[C@]2(C)[C@H](CC[C@@H]3O[C@@]32C)[C@@]1(C)CC(=O)c1ccoc1 | 95.7% |
| CCN1C(=O)N(CC)C2C1NN=c1s/c(=C\c3cnc(C)n3C)c(=O)n12 (stereo not given) | -12.2% (active) |
| CCCCCCCCCCCCCCCCNC(=S)N/N=C/c1ccc(O)cc1O | 57.1% |
| NC(=O)c1c(NC(=O)c2cccc(OC(F)(F)F)c2)sc2c1CCC(=O)C2 | 42% |
| O=c1[nH]c2c(s1)CCCC2CN1CCCCC1 (stereo not given) | 109% |
| COc1cc2nc3cc([N+](=O)[O-])ccc3c(NCCNCC(C)O)c2cc1OC (stereo not given) | -45.6% (active) |
| COc1cc(/C=C2\CN(S(=O)(=O)c3ccccc3)C/C(=C\c3cc(CN4CCCCC4)c(O)c(OC)c3)C2=O)cc(CN2CCCCC2)c1O | 53.2% |
